Measurements: PubChem BioAssay (NCI)
About 79,000 compounds went through this panel and 15% of them were active in at least one assay; those are over-represented in the sample as a whole. A number with no mark means an inactive call. Activity calls are given as the source filed them. Cut-off read from the data, not from the text of the source: active = growth inhibition above about 70%; inactive = the rest.

How the values were obtained:
[1] = NCI Yeast Anticancer Drug Screen. Data for the rad50 strain (AID 155);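 note: 0% = growth of vehicle-only cultures of the same strain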; details: S. cerevisiae rad50 strain growth inhibition; at 50.0 µM; hits give high values
How it was run: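 Relative growth inhibition (compound vs vehicle) was measured in yeast with a defined repair-gene alteration.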

[2] = NCI Yeast Anticancer Drug Screen. Data for the mec2-1 strain (AID 157); details: S. cerevisiae mec2-1 strain, at 50.0 µM, hits give high values
How it was run: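 Yeast mec2-1 mutant treated with compound. Readout: growth inhibition vs vehicle controls.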

[3] = NCI Yeast Anticancer Drug Screen. Data for the sgs1 mgt1 strain (AID 161);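 note: 0% = growth of cultures given vehicle only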; details: S. cerevisiae sgs1 mgt1 strain, at 50.0 µM, hits give high values
How it was run: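 Inhibition of yeast growth, normalised to vehicle-treated controls, is reported for a strain bearing genetic alterations in DNA damage repair.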

[4] = NCI Yeast Anticancer Drug Screen. Data for the cln2 rad14 strain (AID 165);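 note: 0% = growth equal to vehicle treated cultures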; details: S. cerevisiae cln2 rad14 strain, at 50.0 µM, hits give high values
How it was run: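 cln2 rad14 yeast strain; compound exposure; growth inhibition read vs vehicle controls.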

[5] = NCI Yeast Anticancer Drug Screen. Data for the bub3 strain (AID 167); details: S. cerevisiae bub3 mutant strain, at 50.0 µM, hits give high values
How it was run: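 Screening used yeast with an engineered genetic alteration affecting cell cycle control. Compound-exposed cultures were compared with vehicle cultures, and reduced growth was taken as inhibition.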

[6] = NCI Yeast Anticancer Drug Screen. Data for the mlh1 rad18 strain (AID 175); details: S. cerevisiae mlh1 rad18 strain growth inhibition; at 50.0 µM; hits give high values
How it was run: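 Yeast w/ defined DNA-repair lesions; compound exposure; growth vs vehicle controls → % inhibition.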

SMILES	growth inhibition [1]	growth inhibition [2]	growth inhibition [3]	growth inhibition [4]	growth inhibition [5]	growth inhibition [6]
CCOC(=O)/C(=C\c1ccccc1)C(=O)O	-6.75%	-29.9%	-6.25%	26%	-21.9%	-1.8%
C=C1c2ccccc2N(S(=O)(=O)c2ccc(C)cc2)C12CCCCC2	3.9%	14.6%	-10.2%	-3.2%	-0.7%	-6%
Nc1nc2c(-c3ccc([N+](=O)[O-])cc3)nnn2c2ccccc12	12.7%	5.5%	37%	9.7%	22.2%	25.3%
O=C(Nc1cccc([N+](=O)[O-])c1)C(=O)C(C(=O)c1ccccc1-c1ccccc1)C1OC(=O)c2ccccc21 (stereo not drawn)	27.9%	3.45%	17.9%	-45%	-6.85%	10.1%
COc1ccc(NC(=O)CCCC(=O)CC(=O)c2ccc(Cl)cc2)c(OC)c1	32.6%	13.2%	-0.95%	-20%	-1.95%	18.1%
NCCNC(=O)CCC(CN(CC(=O)O)CC(=O)O)N(CC(=O)O)CC(=O)O (stereo not drawn)	42.8%	69.7%	44%	57%	39%	42.7%
CC1(C)C2CCC1(C)C1(C2)OC(CCl)CS1 (stereo not drawn)	7.4%	-13.8%	14.1%	4.3%	22.4%	8.4%
COc1ccc(C=O)c(C)c1	-4.05%	-30.1%	4.15%	15.3%	-15.8%	-5.45%
Cc1nc(N)[nH]c(=O)c1CCCN=Cc1ccccc1	8.5%	56.5%	2.8%	18.5%	92.2% (active)	51.1%
CCN(CC)CCSSCCN(CC)CC	-9%	3.7%	-7.05%	-15.2%	2.35%	5.3%
O=C(OC1(c2ccccc2)OC(=O)c2ccccc21)c1ccccc1C(=O)c1ccccc1 (stereo not drawn)	-6.65%	2.45%	-12.1%	3.45%	3.4%	-25.9%
N#Cc1cc([N+](=O)[O-])ccc1NC(=O)C(=O)C(C(=O)/C=C/c1ccccc1)C1OC(=O)c2ccccc21 (stereo not drawn)	-1.05%	-15.9%	-41.2%	5.55%	-15.2%	8.95%
[N-]=[N+]=NC1=NNC2(C(=O)N1)c1ccccc1-c1ccccc12	-6.35%	-17.5%	-22.9%	-5.75%	-30.1%	-18.6%
NC(=O)C(O)C(O)CO (stereo not drawn)	-8.8%	-9.35%	-15.2%	7.2%	-8.8%	-5.25%
O=C(/C=C/c1ccccn1)c1ccc(Cl)cc1	22.1%	10.7%	24.1%	16.9%	22.4%	13.1%
CCOC(=O)c1ccc(NC(=O)Nc2ccccc2C(=O)OC)cc1	9.95%	0.35%	2.7%	9.55%	25.4%	7.4%
O=C(O)c1cc2ccccc2c2cc3ccccc3cc12	28.6%	39%	26.6%	57.3%	33.2%	70.8% (active)
COc1cc2c(c(OC)c1OC)-c1ccc(OC)c(=O)cc1[C@@H](NC(=O)c1ccccc1)CC2	11.7%	7.15%	18.7%	-0.05%	14.2%	18.9%
N#C/C1=C(\C#N)CCC2(C#N)C3C=CC(O3)C2(C#N)CC1 (stereo not drawn)	14.9%	12.6%	-0.65%	13.3%	8.45%	23.1%

SMILES	growth inhibition [1]	growth inhibition [2]	growth inhibition [3]	growth inhibition [4]	growth inhibition [5]	growth inhibition [6]
O=C(O)/C(=N\O)c1cnnn1-c1ccccc1	-5.95%	11.9%	-8.45%	3.35%	-17.6%	-25.9%
Cc1ccnc2ccccc12	0.15%	1.55%	-1.6%	-3.2%	-2.15%	-11.4%
O=C1CN(CCCN2CCOCC2)CC(=O)N2Cc3ccccc3CN12	-25.9%	-3.8%	-9.45%	-0.45%	2.95%	3.7%
CC(=O)N1CCCCC1C/C(C)=N/O (stereo not drawn)	3.55%	11.6%	-5.95%	-5.6%	1.35%	3.3%
C[N+](C)(CCCN1C(=O)c2cccc3c(Br)ccc(c23)C1=O)Cc1ccc(Cl)c(Cl)c1	97.8% (active)	98% (active)	98.3% (active)	95.8% (active)	95.7% (active)	98% (active)
NNc1nnc(Cl)c2c1ncn2Cc1ccccc1	-16.9%	-7.45%	23.1%	-21.4%	2.75%	20.6%
CC(=O)C(C(c1ccccc1)N1CCOCC1)N1CCOCC1 (stereo not drawn)	12.1%	-0.8%	-24%	1.15%	-23.2%	6.25%
CCCCNc1ccc2c(C)cc(=O)oc2c1	-22.9%	-30.6%	-16.9%	0.7%	-21.4%	-17.4%
COC(=O)c1nc[nH]c1C(=O)OC	10.2%	-25.9%	15.8%	4%	-0.8%	12.6%
c1ccc(C2SCc3nc4cc5ccccc5cc4n32)cc1 (stereo not drawn)	-21.6%	6.4%	17.1%	12%	-17%	16.8%
O=C1OC(c2ccccc2)=CC1(Cc1ccccc1)Cc1ccccc1	0.2%	-25.4%	4.35%	-35.2%	2.6%	-5.15%
NC(=O)/C(=C\c1ccc(OCc2ccccc2)c(OCc2ccccc2)c1)NC(=O)c1ccccc1	41.2%	22.4%	44%	32.6%	-3.65%	17.7%
O=C1NC(N2CCCCC2)=N/C1=C\c1ccco1	-11.8%	0.2%	8.35%	13.7%	-5.65%	-33.8%
OCC1(CO)CCC=CO1	3.8%	-7.8%	2.5%	10.7%	1.05%	5%
CC(=O)Oc1ncnc2c1cnn2C	-8.95%	-1.65%	-15.6%	-38.6%	2.15%	-3.3%
Cc1cc(C)c2c(=O)n(-c3ccc(Br)cc3)c(=S)n(-c3ccc(Br)cc3)c2n1	19.2%	4.35%	-3.2%	12.8%	-3.85%	23.5%
CC(C)C(=O)OCc1ccc(Cl)cc1	29.8%	38.3%	21.8%	12.1%	26.8%	17.4%
COc1c2c(c3ccccc3c1O)C1C=CC2C1 (stereo not drawn)	7.6%	7.6%	-37.7%	-5.25%	0.25%	-16.3%
CC1(C)CCC(C)(C)C1C(=O)NC(O)C(=O)O (stereo not drawn)	-21.4%	8.8%	-33%	-2.2%	3.25%	-9.8%
